Inconclusive results are not listed. Calls of active or inactive are those of the source. Calls come from the whole dose curve; as a rule, active = well fitted inhibition curve with a large enough effect; inconclusive = small, poorly fitted or top-dose-only effect; inactive = flat fitted curve, though single readings scatter.
Columns and labels:
[1] = tested on: CRL-7250; experiment: Cytotoxic Profiling of Annotated Libraries Using Quantitative High-Throughput Screening (AID 1296008); settings: Five cell lines viability, CellTiter-Glo ATP luminescence, 48-72 h; hits give low values; for max response: % is set by controls: 0 for no effect and ±100 for the full control effect
Outline: (§1)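 Cells exposed to compounds for 48 or 72 hr at 37 degrees Celsius. Viability read as ATP-coupled luminescence with CellTiter-Glo after 10 min at room temperature.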

[2] = tested on: HEK293; experiment: as above; settings: Five cell lines viability, CellTiter-Glo ATP luminescence, 48-72 h; hits give low values
Outline: as §1

[3] = tested on: HaCat; experiment: as above; settings: Five cell lines viability, CellTiter-Glo ATP luminescence, 48-72 h; hits give low values
Outline: as §1

[4] = tested on: NIH3T3; experiment: as above; settings: Five cell lines viability, CellTiter-Glo ATP luminescence, 48-72 h; hits give low values
Outline: as §1

[5] = tested on: HACAT; experiment: qHTS assay to identify novel small-molecules to repurpose for Merkel cell carcinoma treatment (AID 1296009); settings: MCC and control cell lines, CellTiter-Glo viability, 72 h; at 44.8 µM (top of the series) unless noted
Outline: (§2)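 CellTiter-Glo luminescence after 72 hr compound exposure at 37 degree celsius gave cell viability. Libraries NPC and MIPE were run as 8- and 11-point dose responses; RLUs normalized to DMSO (negative) and no-cell (cytotoxicity) controls.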

[6] = tested on: HEK293T; experiment: as above; settings: MCC and control cell lines, CellTiter-Glo viability, 72 h; at 44.8 µM (top of the series) unless noted
Outline: as §2

[7] = tested on: MCC-13; experiment: as above; settings: MCC and control cell lines, CellTiter-Glo viability, 72 h; series mostly up to 46 µM
Outline: as §2

[8] = tested on: MCC-26; experiment: as above; settings: MCC and control cell lines, CellTiter-Glo viability, 72 h; series mostly up to 46 µM
Outline: as §2

[9] = tested on: P93_24; experiment: qHTS profiling for inhibitors of Plasmodium falciparum proliferation (AID 504749); note: potency is the fitted concentration of half-maximal effect; settings: P. falciparum in erythrocytes, SYBR Green DNA, 72 h; series mostly up to 28.7 µM
Outline: (§3)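 SYBR Green fluorescence (ex 485 nm, em 535 nm) reports parasite DNA after 72 h compound exposure of infected red cells at 0.3% parasitemia, 2.5% hematocrit; signal normalized to 0.29 uM artemisinin and vehicle wells.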

[10] = tested on: P94_40; experiment: as above; settings: P. falciparum in erythrocytes, SYBR Green DNA, 72 h; series mostly up to 28.7 µM
Outline: as §3

[11] = tested on: PAD; experiment: as above; settings: P. falciparum in erythrocytes, SYBR Green DNA, 72 h; series mostly up to 28.7 µM
Outline: as §3

[12] = tested on: PC15; experiment: as above; settings: P. falciparum in erythrocytes, SYBR Green DNA, 72 h; series mostly up to 28.7 µM
Outline: as §3

[13] = tested on: PC26; experiment: as above; settings: P. falciparum in erythrocytes, SYBR Green DNA, 72 h; series mostly up to 28.7 µM
Outline: as §3

[14] = tested on: PC49; experiment: as above; settings: P. falciparum in erythrocytes, SYBR Green DNA, 72 h; series mostly up to 28.7 µM
Outline: as §3

[15] = tested on: SC27B; experiment: as above; settings: P. falciparum in erythrocytes, SYBR Green DNA, 72 h; series mostly up to 28.7 µM
Outline: as §3

[16] = tested on: TAB109; experiment: as above; settings: P. falciparum in erythrocytes, SYBR Green DNA, 72 h; series mostly up to 28.7 µM
Outline: as §3

[17] = tested on: TAB113; experiment: as above; settings: P. falciparum in erythrocytes, SYBR Green DNA, 72 h; series mostly up to 28.7 µM
Outline: as §3

[18] = tested on: TAB165; experiment: as above; settings: P. falciparum in erythrocytes, SYBR Green DNA, 72 h; series mostly up to 28.7 µM
Outline: as §3

[19] = tested on: W2; experiment: as above; settings: P. falciparum in erythrocytes, SYBR Green DNA, 72 h; series mostly up to 28.7 µM
Outline: as §3

[20] = tested on: KB-3-1; experiment: Cytotoxic Profiling of Annotated Libraries Using Quantitative High-Throughput Screening (AID 1296008); settings: Five cell lines viability, CellTiter-Glo ATP luminescence, 48-72 h, hits give low values; for max response: % is set by controls: 0 for no effect and ±100 for the full control effect
Outline: as §1
Note: nearly all actives have a fitted effect of over 60% in size.

CC(C)NC[C@@H](O)COc1ccc(CC(N)=O)cc1
inactive: max response [1] -2.68% | outcome [2] | outcome [3] | max response [4] -2.96% | outcome [5] | outcome [6] | outcome [7] | outcome [8]

O=c1[nH]c2cc(C(F)(F)F)c(N3CCOCC3)cc2n(CP(=O)(O)O)c1=O
inactive: Potency [9] | Potency [10] | Potency [11] | Potency [12] | Potency [13] | Potency [14] | Potency [15] | Potency [16] | Potency [17] | Potency [18] | Potency [19] | outcome [1] | max response [2] 2.88% | max response [3] 2.4% | max response [20] 8.61% | outcome [4] | outcome [7] | outcome [8]

NS(=O)(=O)c1cc2c(cc1C(F)(F)F)NCNS2(=O)=O
inactive: Potency [9] | Potency [10] | Potency [11] | Potency [12] | Potency [13] | Potency [14] | Potency [15] | Potency [16] | Potency [17] | Potency [18] | Potency [19] | max response [1] -22.8% | max response [2] -7.43% | max response [3] 2.79% | max response [20] -0.385% | max response [4] -4.18% | outcome [7] | outcome [8]

CCCCC1(COC(=O)CCC(=O)O)C(=O)N(c2ccccc2)N(c2ccccc2)C1=O
inactive: Potency [9] | Potency [10] | Potency [11] | Potency [12] | Potency [13] | Potency [14] | Potency [15] | Potency [16] | Potency [17] | Potency [18] | Potency [19] | outcome [1] | max response [2] -6.41% | max response [3] -4.26% | max response [20] 2.02% | outcome [4] | outcome [7] | outcome [8]

NC(=O)CC[C@@H](N)C(=O)O
inactive: Potency [10] | Potency [11] | Potency [12] | Potency [13] | Potency [14] | Potency [15] | Potency [16] | Potency [17] | Potency [18] | Potency [19] | max response [1] -0.379% | max response [2] -7.81% | max response [3] -14.8% | max response [20] -2.46% | max response [4] 0.058% | outcome [7] | outcome [8]

CCCCCCCCCCCCCCCCCCO
inactive: Potency [9] | Potency [10] | Potency [11] | Potency [12] | Potency [13] | Potency [14] | Potency [15] | Potency [16] | Potency [17] | Potency [18] | Potency [19] | max response [1] 0.886% | max response [2] -5.18% | max response [3] -4.21% | max response [20] 12.1% | outcome [4] | outcome [7]

Nc1ccc(C(=O)Oc2ccccc2)c(O)c1
inactive: Potency [9] | Potency [10] | Potency [11] | Potency [12] | Potency [13] | Potency [14] | Potency [15] | Potency [16] | Potency [17] | Potency [18] | Potency [19] | max response [1] 2.06% | max response [2] 0.228% | max response [3] -1.24% | max response [20] -4.49% | outcome [4] | outcome [7] | outcome [8]

O=C(c1ccccc1)C(O)c1ccccc1 (configuration not stated)
inactive: Potency [9] | Potency [10] | Potency [11] | Potency [12] | Potency [13] | Potency [15] | Potency [16] | Potency [17] | Potency [18] | max response [1] -6.36% | max response [2] -4.36% | max response [3] -0.758% | max response [20] -15.7% | outcome [4] | outcome [7] | outcome [8]

Cc1cc(=O)[nH]c(=S)[nH]1
inactive: Potency [9] | Potency [10] | Potency [11] | Potency [12] | Potency [13] | Potency [14] | Potency [15] | Potency [16] | Potency [17] | Potency [18] | Potency [19] | max response [1] 1.13% | max response [2] -1.11% | max response [3] -13.5% | max response [20] -0.427% | outcome [4] | outcome [7] | outcome [8]

Nc1ncnc(Nc2ccccc2)n1
inactive: Potency [9] | Potency [10] | Potency [11] | Potency [12] | Potency [13] | Potency [14] | Potency [15] | Potency [16] | Potency [17] | Potency [18] | Potency [19] | max response [1] -1.48% | max response [2] -7.91% | max response [3] 0.531% | max response [20] 3.24% | outcome [4] | outcome [7] | outcome [8]

O=C(O)CNC(=O)c1ccccc1I
inactive: Potency [9] | Potency [10] | Potency [11] | Potency [12] | Potency [13] | Potency [14] | Potency [15] | Potency [16] | Potency [17] | Potency [18] | Potency [19] | max response [1] 4.72% | max response [2] -1.69% | max response [3] -16.3% | max response [20] 7.37% | outcome [4] | outcome [7] | outcome [8]

CC(=O)NCc1c(I)c(NC(C)=O)c(I)c(C(=O)O)c1I
active: Potency [14] 5 nM
inactive: Potency [9] | Potency [10] | Potency [11] | Potency [12] | Potency [13] | Potency [15] | Potency [16] | Potency [17] | Potency [18] | Potency [19] | max response [1] 3.86% | max response [2] -1.82% | max response [3] -5.93% | max response [20] 5.09% | max response [4] -4.33% | outcome [7] | outcome [8]

NC(=O)c1ccc([N+](=O)[O-])cc1Cl
inactive: Potency [10] | Potency [14] | Potency [15] | max response [1] 3.21% | max response [2] -0.167% | max response [3] -15.2% | max response [20] 1.89% | outcome [4] | outcome [7] | outcome [8]
